Active and inactive are the calls of the source.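 The calls were made as follows: active = Her2 level under about 52% in both replicate screens, with viability over 70% of control (limit read from the data); inconclusive = Her2 under the limit in one screen only, or viability under 70%; inactive = Her2 level above the set limit.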
Tested on: not listed separately
Assay: reducers of endogenous Her2 protein level, primary screen, SKBR3 breast tumor cells, AlphaScreen, ATP viability (AID 461);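 as to Her2 level: lower value means less Her2 protein in the cells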;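 as to viability: percent of carrier control wells set as 100% viability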
Details: 18-24 h, measured here: SKBR3 viability, ATP luminescence, at 10 µM

Structure (SMILES)	viability
CCN(CC)S(=O)(=O)c1ccc2oc(C(=O)O)c(C)c2c1	108%
COCCN1CN(S(=O)(=O)c2ccccc2)c2nc3ccccc3nc21	101%
COc1ccc(S(=O)(=O)NCc2ccc(C(=O)O)cc2)cc1	102%
Cc1ccc2c(c1)sc1ncc(NC(=O)c3ccccc3)c(=O)n12	88.5%
CCOC(=O)N1CCC(N2C(=O)c3ccccc3C2Nc2cccnc2)CC1 (stereo not given)	91.5%
CCCCOC(=O)CSc1nc2c(cc1C#N)C(=O)CC(C)(C)C2	87%
CN(C)c1cccc(NC(=O)CCc2ccccc2)c1	86%
CCc1nc(N[C@@H](Cc2c[nH]c3ccccc23)C(=O)O)c2oc3ccccc3c2n1	100%
O=C(CSc1nnc(C2COc3ccccc3O2)o1)N1CCCc2ccccc21 (stereo not given)	85.5%
COc1ccc(CCNc2oc(-c3ccccc3OC)nc2C#N)cc1	88%
CCCn1c(SCC(=O)NC(C)(C)C)nnc1C(C)C	110%
COc1cc(N=c2ssnc2Cl)cc(OC)c1	84.5%
COCCn1c(=O)[nH]c2cc(C(=O)N3CCN(Cc4ccc5c(c4)OCO5)CC3)ccc2c1=O	93.5%
CCCCCC1CC(CC#CCN2CCOCC2)C(=O)O1 (stereo not given)	86%
CC(NC(=O)c1ccco1)c1ccc2c(c1)OCCO2 (stereo not given)	116%
Cn1c(=O)[nH]c(=O)c2c1nc(N1CCCCCC1)n2CCCSc1nc2ccccc2o1	84.5%
O=S(=O)(c1ccc(S(=O)(=O)N(Cc2ccco2)Cc2ccccc2Cl)cc1)N1CCCC1	96%
CCOC(=O)c1[nH]c(C)c(C(=O)Nc2ccccc2F)c1C	89.5%
C=CCN(CC=C)C(=O)CN1C(=O)c2ccccc2C1=O	125%
COc1ccccc1C(=O)NC(C)C(c1cccs1)N1CCN(C)CC1 (stereo not given)	103%

Structure (SMILES)	viability
O=C(CSc1nnnn1C1CCCC1)N1CCN(C(=O)c2ccco2)CC1	82%
Cc1ccccc1-c1nc(CS(=O)(=O)CC(=O)N(C)C2CCCCC2)c(C)o1	108%
O=S(=O)(c1ccc(OCC(O)CN2CCN(c3ccccc3)CC2)cc1)N1CCOCC1 (stereo not given)	100%
O=C(C1CCCO1)N1CCN(C(c2ccccc2)c2ccccc2)CC1 (stereo not given)	98.5%
CCn1nnnc1SCC(=O)N1CCOCC1	116%
CC(NC(=O)c1ccc2c(c1)OCO2)C(c1cccs1)N1CCOCC1 (stereo not given)	97.5%
CCC12CN3CC(CC)(CN(C1)C3c1ccc(OC(C)C)cc1)C2=O (stereo not given)	94%
O=C1CCC(c2ccccc2)N1C(=O)c1cccnc1 (stereo not given)	129%
CCOC(=O)CSc1nnc(CNC(=O)c2cccs2)n1-c1cc(OC)ccc1OC	96.5%
Cn1c(=O)c2c(nc(NCc3ccco3)n2C/C=C/c2ccccc2)n(C)c1=O	100%
O=C(CS(=O)(=O)c1cn(Cc2ccc(Cl)cc2)c2ccccc12)N1CCOCC1	84%
CCN(C(=O)CN1CCN(c2ccccc2OC)CC1)c1c(N)n(Cc2ccccc2)c(=O)[nH]c1=O	113%
CCn1c(CNc2ccc(C)cc2)nnc1SCC(=O)NCc1ccccc1	89%
CCOC(=O)N1CCC(NC(=O)C2CCCN2C(=O)OCc2ccccc2)CC1 (stereo not given)	93%
Cc1ccc(-c2nnc(-c3ccc(Br)cc3)o2)o1	100%
CN(C)S(=O)(=O)c1ccc(C(=O)N2CCCC2c2nc3ccccc3s2)cc1 (stereo not given)	98%
CC(=O)c1c(OCC(=O)O)ccc2c(C)cc(=O)oc12	136%
Cc1ccc2cc(C(c3nnnn3CC3CCCO3)N3CCc4ccccc4C3)c(=O)[nH]c2c1 (stereo not given)	87%
O=C(c1ccccc1)N1CCN(CC2CC=CCC2)CC1 (stereo not given)	82.5%
Cc1ccccc1-c1nc(CS(=O)(=O)CC(=O)NCc2ccccc2)c(C)o1	93.5%

Target: Receptor tyrosine-protein kinase erbB-2 (Homo sapiens) (UniProt P04626)
Assay: as above
Details: 18-24 h, at 10 µM, stronger effect = lower value

Receptor tyrosine-protein kinase erbB-2 (Homo sapiens), sequence (P04626 whole entry, looked up): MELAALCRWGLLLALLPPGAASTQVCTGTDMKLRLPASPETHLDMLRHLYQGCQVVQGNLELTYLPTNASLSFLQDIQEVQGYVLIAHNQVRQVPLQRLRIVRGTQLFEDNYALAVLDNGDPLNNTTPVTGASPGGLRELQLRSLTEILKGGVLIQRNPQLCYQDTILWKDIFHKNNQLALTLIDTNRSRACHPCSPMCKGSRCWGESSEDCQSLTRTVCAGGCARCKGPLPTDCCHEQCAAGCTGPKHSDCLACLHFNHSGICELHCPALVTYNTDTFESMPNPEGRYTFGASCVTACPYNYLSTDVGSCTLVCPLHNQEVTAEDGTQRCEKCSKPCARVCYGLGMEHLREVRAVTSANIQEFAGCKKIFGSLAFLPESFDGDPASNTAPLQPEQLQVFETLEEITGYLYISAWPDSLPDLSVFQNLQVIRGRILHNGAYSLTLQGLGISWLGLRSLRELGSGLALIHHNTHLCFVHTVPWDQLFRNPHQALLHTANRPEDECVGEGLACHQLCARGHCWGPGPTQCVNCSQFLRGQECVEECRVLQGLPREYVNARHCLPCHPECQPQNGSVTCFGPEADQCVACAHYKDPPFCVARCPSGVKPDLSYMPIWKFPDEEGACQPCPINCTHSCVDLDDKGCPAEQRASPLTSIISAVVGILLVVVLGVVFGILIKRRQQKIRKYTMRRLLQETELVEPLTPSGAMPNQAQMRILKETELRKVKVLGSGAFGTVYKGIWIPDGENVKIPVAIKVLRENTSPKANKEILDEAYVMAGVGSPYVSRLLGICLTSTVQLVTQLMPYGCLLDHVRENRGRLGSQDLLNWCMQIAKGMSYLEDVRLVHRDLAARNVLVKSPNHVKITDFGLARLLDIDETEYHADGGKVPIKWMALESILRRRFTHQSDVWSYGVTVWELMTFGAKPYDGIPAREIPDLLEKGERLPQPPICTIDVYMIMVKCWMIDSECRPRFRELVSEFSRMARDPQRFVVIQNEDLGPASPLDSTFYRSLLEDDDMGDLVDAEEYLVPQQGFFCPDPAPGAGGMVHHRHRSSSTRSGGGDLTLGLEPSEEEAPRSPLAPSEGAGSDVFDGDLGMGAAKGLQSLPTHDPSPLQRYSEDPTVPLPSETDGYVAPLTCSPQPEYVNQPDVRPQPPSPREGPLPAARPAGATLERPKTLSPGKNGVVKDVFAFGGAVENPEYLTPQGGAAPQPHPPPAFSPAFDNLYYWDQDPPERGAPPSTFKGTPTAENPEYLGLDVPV

Structure (SMILES)	Her2 level
CCN(CC)S(=O)(=O)c1ccc2oc(C(=O)O)c(C)c2c1	100% (inactive)
COCCN1CN(S(=O)(=O)c2ccccc2)c2nc3ccccc3nc21	93.5% (inactive)
COc1ccc(S(=O)(=O)NCc2ccc(C(=O)O)cc2)cc1	99% (inactive)
Cc1ccc2c(c1)sc1ncc(NC(=O)c3ccccc3)c(=O)n12	87% (inactive)
CCOC(=O)N1CCC(N2C(=O)c3ccccc3C2Nc2cccnc2)CC1 (stereo not given)	104% (inactive)
CCCCOC(=O)CSc1nc2c(cc1C#N)C(=O)CC(C)(C)C2	86% (inactive)
CN(C)c1cccc(NC(=O)CCc2ccccc2)c1	90% (inactive)
CCc1nc(N[C@@H](Cc2c[nH]c3ccccc23)C(=O)O)c2oc3ccccc3c2n1	81% (inactive)
O=C(CSc1nnc(C2COc3ccccc3O2)o1)N1CCCc2ccccc21 (stereo not given)	78% (inactive)
COc1ccc(CCNc2oc(-c3ccccc3OC)nc2C#N)cc1	106% (inactive)
CCCn1c(SCC(=O)NC(C)(C)C)nnc1C(C)C	79.5% (inactive)
COc1cc(N=c2ssnc2Cl)cc(OC)c1	111% (inactive)
COCCn1c(=O)[nH]c2cc(C(=O)N3CCN(Cc4ccc5c(c4)OCO5)CC3)ccc2c1=O	106% (inactive)
CCCCCC1CC(CC#CCN2CCOCC2)C(=O)O1 (stereo not given)	102% (inactive)
CC(NC(=O)c1ccco1)c1ccc2c(c1)OCCO2 (stereo not given)	95.5% (inactive)
Cn1c(=O)[nH]c(=O)c2c1nc(N1CCCCCC1)n2CCCSc1nc2ccccc2o1	80% (inactive)
O=S(=O)(c1ccc(S(=O)(=O)N(Cc2ccco2)Cc2ccccc2Cl)cc1)N1CCCC1	74.5% (inactive)
CCOC(=O)c1[nH]c(C)c(C(=O)Nc2ccccc2F)c1C	75.5% (inactive)
C=CCN(CC=C)C(=O)CN1C(=O)c2ccccc2C1=O	89.5% (inactive)
COc1ccccc1C(=O)NC(C)C(c1cccs1)N1CCN(C)CC1 (stereo not given)	149% (inactive)

Structure (SMILES)	Her2 level
O=C(CSc1nnnn1C1CCCC1)N1CCN(C(=O)c2ccco2)CC1	89.5% (inactive)
Cc1ccccc1-c1nc(CS(=O)(=O)CC(=O)N(C)C2CCCCC2)c(C)o1	104% (inactive)
O=S(=O)(c1ccc(OCC(O)CN2CCN(c3ccccc3)CC2)cc1)N1CCOCC1 (stereo not given)	90% (inactive)
O=C(C1CCCO1)N1CCN(C(c2ccccc2)c2ccccc2)CC1 (stereo not given)	94% (inactive)
CCn1nnnc1SCC(=O)N1CCOCC1	91% (inactive)
CC(NC(=O)c1ccc2c(c1)OCO2)C(c1cccs1)N1CCOCC1 (stereo not given)	82.5% (inactive)
CCC12CN3CC(CC)(CN(C1)C3c1ccc(OC(C)C)cc1)C2=O (stereo not given)	92% (inactive)
O=C1CCC(c2ccccc2)N1C(=O)c1cccnc1 (stereo not given)	95.5% (inactive)
CCOC(=O)CSc1nnc(CNC(=O)c2cccs2)n1-c1cc(OC)ccc1OC	94% (inactive)
Cn1c(=O)c2c(nc(NCc3ccco3)n2C/C=C/c2ccccc2)n(C)c1=O	84.5% (inactive)
O=C(CS(=O)(=O)c1cn(Cc2ccc(Cl)cc2)c2ccccc12)N1CCOCC1	92.5% (inactive)
CCN(C(=O)CN1CCN(c2ccccc2OC)CC1)c1c(N)n(Cc2ccccc2)c(=O)[nH]c1=O	102% (inactive)
CCn1c(CNc2ccc(C)cc2)nnc1SCC(=O)NCc1ccccc1	100% (inactive)
CCOC(=O)N1CCC(NC(=O)C2CCCN2C(=O)OCc2ccccc2)CC1 (stereo not given)	106% (inactive)
Cc1ccc(-c2nnc(-c3ccc(Br)cc3)o2)o1	93.5% (inactive)
CN(C)S(=O)(=O)c1ccc(C(=O)N2CCCC2c2nc3ccccc3s2)cc1 (stereo not given)	127% (inactive)
CC(=O)c1c(OCC(=O)O)ccc2c(C)cc(=O)oc12	104% (inactive)
Cc1ccc2cc(C(c3nnnn3CC3CCCO3)N3CCc4ccccc4C3)c(=O)[nH]c2c1 (stereo not given)	82% (inactive)
O=C(c1ccccc1)N1CCN(CC2CC=CCC2)CC1 (stereo not given)	79% (inactive)
Cc1ccccc1-c1nc(CS(=O)(=O)CC(=O)NCc2ccccc2)c(C)o1	100% (inactive)
